Screens as filed in PubChem BioAssay.
Sampled rows, rich in hits. Any-hit rate of the full collection: about 3.5%.
TEAD-YAP inh – TEAD-YAP interaction inhibition | actives 1.4% (n = 640,000) | AID 1259422 | HEK-TIYL cells, TEAD-Gal4/YAP UAS-luciferase luminescence | inhibition, % at 9.12 µM; in the data active means inhibition above about 32%;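 further: 0% = median of test compound wells and 100% = reference inhibitor wells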
GPR151 ag – human GPR151 activation. AID 1508602. PathHunter beta-arrestin GPR151 cells, luminescence. activation, % at 11.2 µM. Q8TDV0. actives 1% (n = 650,000); in the data active means activation above about 4.9%;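 further: 0% = median of compound wells and 100% = cells with positive control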
Target sequence (Q8TDV0 whole entry, looked up): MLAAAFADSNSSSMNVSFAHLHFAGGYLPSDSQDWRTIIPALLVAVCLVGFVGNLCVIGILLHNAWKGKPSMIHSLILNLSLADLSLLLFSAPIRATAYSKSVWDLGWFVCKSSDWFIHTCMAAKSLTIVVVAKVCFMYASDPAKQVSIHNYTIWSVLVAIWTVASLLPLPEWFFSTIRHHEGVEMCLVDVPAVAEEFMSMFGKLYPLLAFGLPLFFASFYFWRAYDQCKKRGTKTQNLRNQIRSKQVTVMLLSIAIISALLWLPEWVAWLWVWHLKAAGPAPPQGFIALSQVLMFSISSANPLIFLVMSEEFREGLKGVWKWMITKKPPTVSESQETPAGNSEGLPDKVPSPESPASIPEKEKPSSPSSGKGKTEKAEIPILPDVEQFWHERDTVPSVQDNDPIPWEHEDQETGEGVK
MITF inh – inhibitors of human MITF; O75030; AlphaScreen MITF homodimerization, bead proximity signal; inhibition, % at 2.6 µM; actives 0.91% (n = 650,000); AID 1259374; in the data active means inhibition above about 50%;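 further: 0% = vehicle wells with protein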
FBW7 act – activators of human E3 ligase FBW7. Q969H0. AlphaScreen FBW7–phospho-cyclin E peptide binding, activator screen. normalized activity (activation), % at 26.1 µM. actives 0.13% (n = 650,000); in the data active means normalized activity above about 1.9%;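 further: purified mutant Fbw7 with reduced substrate affinity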
* hit, by the source's call; x = no result given.

SMILES	TEAD-YAP inh	GPR151 ag	MITF inh	FBW7 act
Cc1cc(NCCN(C(C)C)C(C)C)nc(Oc2ccccc2)n1	63.6*	0.8	-2.2	0.1
CCOC(=O)c1c(-c2ccc(OCC)cc2)csc1NC(=O)/C=C/C(=O)O	48.2*	-0.6	16.4	0.5
COc1ccc(/C=C/C(=O)Nc2ccccc2C(=O)O)cc1OC	83.6*	-10.5	1.4	0.0
C=CCOc1ccc(C(Nc2ccccn2)c2ccc3cccnc3c2O)cc1 (stereo not given)	85.7*	0.9	55.3*	-1.0
COc1ccc(CCNc2cc(Nc3cnccn3)nc(N)n2)cc1	34.9*	-0.5	-5.5	-0.1
Cc1cccc(NC(=O)Nc2c3ccccc3nc(=O)n2Cc2ccccc2)c1	-2.0	1.5	0.0	-0.4
O=C1NN(c2ccccc2)C(=O)/C1=C\c1ccc(-c2ccc([N+](=O)[O-])cc2)o1	-9.8	-1.0	5.2	-0.1
c1cc2c(cc1Nc1nc(N3CCCCC3)nc(N3CCCCC3)n1)OCO2	-5.0	-1.7	0.9	2.2*
COc1cc(Nc2cc(Nc3nccc4ccccc34)ncn2)cc(OC)c1OC	48.8*	-1.1	-13.7	1.6
Cc1ccc(N2C(=O)CC(SCC(N)C(=O)O)C2=O)cc1 (stereo not given)	1.3	-0.1	3.0	-0.5
Cc1ccc(C)c(OCC(=O)O/N=C(\N)c2ccc(Br)cc2)c1	-6.8	1.4	-1.6	-0.2
COc1ccc(Cn2c(C(=O)O)c(CNCc3ccc4c(c3)OCO4)c3ccccc32)cc1	11.0	0.7	15.1	-0.1
CNS(=O)(=O)c1cccc(C(=O)OCC(=O)c2cc(C)n(CC3CCCO3)c2C)c1 (stereo not given)	56.9*	0.5	-10.2	-0.1
S=C(NCc1ccc(Cl)cc1)Nc1ccncc1	43.8*	1.3	8.6	0.4
O=C(CCNC(=O)Oc1ccccc1)NC1CCCCC1	6.2	-1.3	6.7	1.9*
Cc1ccc(Nc2nc(-c3c(C)nc4ncccn34)cs2)c(C)c1	51.9*	-0.5	12.2	-0.1
O=C(O)CCN1C(=O)CSC1=S	9.8	0.8	5.5	0.0
Cc1cc2c(N3CCN(c4ccccn4)CC3)ncnc2s1	41.0*	1.3	19.1	0.1
COc1cc(/C=N/NC(=O)Cc2csc(N3CCOCC3)n2)cc(OC)c1O	4.2	-0.2	0.4	0.1
CCN(c1ccccc1)S(=O)(=O)N1CCCC(C(=O)O)C1 (stereo not given)	-11.0	2.0	1.0	-0.1
NC(=O)CSc1cn(CCNC(=O)c2ccc(Cl)cc2Cl)c2ccccc12	-14.2	-0.6	-5.0	-0.1
Cc1ccc2ccc(C(Nc3ccccn3)c3ccccn3)c(O)c2n1 (stereo not given)	39.0*	-0.3	6.3	-0.2
CN1CCN(Cc2cc(Cl)c(O)c3ncccc23)CC1	90.2*	0.8	97.9*	-0.8
CCC(C)NCc1c(C(=O)O)n(Cc2ccccc2F)c2cc(OC)ccc12 (stereo not given)	-2.0	2.1	7.0	0.5
COc1ccc2nc(/C(C#N)=C\c3cc([N+](=O)[O-])c(OC)cc3OC)[nH]c2c1	8.1	2.1	6.6	0.0
SMILES	TEAD-YAP inh	GPR151 ag	MITF inh	FBW7 act
O=C(Nc1ccccc1Cl)c1cc(F)ccc1[N+](=O)[O-]	79.8*	0.2	11.3	0.2
O=C(CN1CCC(c2ccncc2)CC1)Nc1nccs1	34.2*	-0.9	-3.7	-0.1
O=C(CN1C(=O)C2C3C=CC(C3)C2C1=O)Nc1c2ccccc2nc2ccccc12 (stereo not given)	71.9*	-0.4	4.3	0.0
Cc1cccc(N2CCN(C(=O)c3ccc4c(c3)NC(=O)CS4)CC2C)c1 (stereo not given)	60.1*	0.3	15.8	0.7
O=C1NC(=S)N(c2ccc(F)cc2)C(=O)/C1=C\c1ccc2c(c1)OCCO2	8.5	1.0	71.2*	-0.2
O=C(CCN1C(=O)C2C3C=CC(C3)C2C1=O)N1CCN(c2ccccc2Cl)CC1 (stereo not given)	-14.6	0.6	-0.2	0.0
COc1ccc(/C=N/NS(=O)(=O)c2ccccc2)cc1CSc1ccccn1	-6.2	-0.5	9.8	0.1
O=C(O)CCC/C=C\C[C@@H]1[C@@H](/C=C/[C@@H](O)COc2cccc(C(F)(F)F)c2)[C@H](O)C[C@@H]1O	x	3.9	-4.7	x
CCCNc1nc(Nc2cccnc2)nc2c1ncn2-c1ccsc1	61.0*	-0.1	-0.3	-0.1
COc1ccc(S(=O)(=O)NCC2CCCN(Cc3ccncc3)C2)cc1 (stereo not given)	6.1	0.9	-3.8	-0.3
Cc1ccc(S(=O)(=O)Nc2ccc(NS(=O)(=O)c3ccc(C)cc3)cc2)cc1	4.8	1.3	-5.1	0.1
O=C(O)CCCN1C(=O)/C(=C\c2ccccn2)SC1=S	87.4*	1.6	0.5	-0.2
